aSyn 5UTR act = Activators via SNCA 5'UTR binding, MLPCN; activity score, % (tested at 7.5 µM), hits read low; 7.1% of 300,000 active; AID 1814; alpha-synuclein 5'UTR reporter, activators screen; in the data active = activity score below about -60%
* marks the source's active call; other numbers are inactive results. A selection follows.

SMILES | aSyn 5UTR act
COC(=O)c1ccc(-c2nc(-c3ccc(Br)o3)no2)cc1 | -108*
O=C(Nc1nccs1)c1ccc(-c2ccc([N+](=O)[O-])cc2)o1 | -141*
Cc1ccc(NC(=O)/C(Cl)=C\c2ccccc2)cc1 | -105*
Cc1nc(SCC(=O)c2ccc(Cl)s2)c2oc3ccccc3c2n1 | -94*
CCN(CC)CCCNC1=C(Cl)C(=O)c2ccccc2C1=O | 76
CCN(Cc1ccccc1)c1ccc(/C=C(\C#N)c2ccccn2)cc1 | -137*
Cc1cc(CC(C)C)n(-c2nc3ccccc3c(=O)n2OCc2ccccc2)n1 | -75*
Cc1cccc(Nc2nc(-c3ccc(F)c(C)c3)cs2)n1 | -249*
O=C(NCCc1ccccc1)c1ccccc1NC(=O)C1CC=CCC1C(=O)O (configuration not stated) | -133*
COc1ccc(C(=O)O/N=C(\N)c2cccc(C)c2)cc1OC | -165*
O=C(Nc1ccc(S(=O)(=O)NCc2ccco2)cc1)c1ccc2ccccc2n1 | -66*
O=C(O)C1CCC(c2ccc(-c3ccccc3)cc2)CC1 (configuration not stated) | -84*
Cc1cc(N/N=C/c2c(O)ccc3ccccc23)nc(-c2ccccc2O)n1 | 72
O=C(Nc1cnc2ccccc2c1)c1cccc(-n2cnnn2)c1 | -89*
O=C(NCCc1ccc(F)cc1)c1ccc2c(=O)n3c(nc2c1)CCC3 | -71*
Cc1cnc(NC(=O)c2ccco2)s1 | -94*
Cc1ccc(N2CN=c3s/c(=C\c4ccccn4)c(=O)n3C2)cc1 | -63*
Fc1cc(Br)ccc1NC(=S)NCCc1ccccc1 | -119*
O=C(COc1ccccc1)Nc1cccc(-c2nc3ccccc3[nH]2)c1 | -63*
CCn1cc(Br)c(C(=O)Nc2ccc(OC)cc2)n1 | -118*
COc1ccc(CSc2nnc(-c3ccncc3)n2C)cc1F | -94*
O=[N+]([O-])/C=C/c1cn(Cc2ccc(F)cc2)c2ccccc12 | 63
C(#CC1CCCC1)c1ccc2c(c1)COc1c3ccccc3nn1-2 | -146*
Cc1ccc(/C=N/Nc2ccc(C(=O)O)cc2)s1 | 76
CC1(C)CC(=O)C(C=Nc2ccc3c(c2)OCO3)=C(O)C1 | -71*
SMILES | aSyn 5UTR act
COc1ccc(Nc2cc(Nc3cccc(OC)c3)ncn2)cc1 | -80*
COc1ccccc1-c1cc(C(=O)Nc2ccc(F)cc2F)no1 | -155*
CCOc1ccc(-n2c(SCC(=O)Nc3ccc(Br)cc3)nc3n[nH]c(C)c3c2=N)cc1 | 82
CCn1c2ccccc2c2cc(NC(=O)CSc3nnc(-c4ccccc4)o3)ccc21 | -155*
Cc1cc(-c2ccccc2)nc(Cl)c1C#N | -80*
CCOC(=O)c1sc(NC(=O)c2cccnc2)nc1C | -100*
O=c1cccccc1NN=C1CCCCCC1 | -140*
N#CC1(c2ccc(NC(=O)c3ccccc3)cc2)CCCC1 | -89*
O=C1CCCC2=C1C(c1ccco1)Nc1ccc(C(=O)c3ccccc3)cc1N2 (configuration not stated) | -81*
CCC(NC(=O)c1cc(COc2ccc(Cl)cc2OC)on1)c1ccncc1 (configuration not stated) | -121*
CNc1oc(/C=C/c2cccc(OC)c2)nc1C#N | -180*
Cc1cc2n(n1)C(c1ccc(N(C)C)cc1)Nc1ccccc1-2 (configuration not stated) | -156*
CCn1c2ccccc2c2cc(NC(=O)c3cccc(OC)c3)ccc21 | -180*
O=C(CSc1nnc(NC(=O)c2ccc(F)cc2)s1)NC1CC1 | -79*
Cc1ccc(NC(=O)c2oc3ccccc3c2C)nc1 | -94*
O=C(NC1CCCCC1)c1cc(-c2cccc(Cl)c2)on1 | -235*
Cc1nnsc1S(=O)(=O)Cc1ccccc1C(F)(F)F | -76*
COc1ccccc1CN1CC(C(=O)N2CCCCO2)CCC1=O (configuration not stated) | -77*
CCOc1c(OC(C)=O)ccc(/C=C/c2ccc3cccc(OC(C)=O)c3n2)c1[N+](=O)[O-] | -378*
COc1ncccc1-c1nnn(-c2ccccc2)n1 | -156*
O=C(/C=C/Nc1ccc(Nc2ccccc2)cc1)c1cccs1 | -170*
CC(C)(O)C#Cc1ccc(C(=O)Nc2ccc3c(c2)OCO3)s1 | -143*
O=C(Cc1ccccc1)NC(=S)Nc1ccc2oc(-c3ccccc3)nc2c1 | -106*
CCOC(=O)c1ccc(NC(=O)c2ccccc2[N+](=O)[O-])cc1 | -76*
c1cncc(-c2nc(NCCCn3ccnc3)c3ccccc3n2)c1 | -66*
SMILES | aSyn 5UTR act
NS(=O)(=O)c1cc(C(=O)Nc2ccc3c(c2)CCC3)ccc1Cl | -153*
Cc1cc2ccccc2n1CCNC(=O)c1ccccc1 | -114*
CCCSc1nsc(NC(=O)CCC)n1 | -142*
Clc1ccc(/C=N/Nc2nnc(-c3ncc[nH]3)c3ccccc23)cc1 | -169*
O=C(CC1OC(=O)c2ccccc21)c1ccco1 (configuration not stated) | -75*
COc1ccccc1CC(=O)NCc1csc(-c2cccs2)n1 | -117*
CCC1CCc2c(sc(NC(=O)c3ccco3)c2C(N)=O)C1 (configuration not stated) | -246*
Fc1ccccc1C1CCN(Cc2nc(CC3CC3)no2)C1 (configuration not stated) | -82*
[O-][n+]1c2cc(C(F)(F)F)ccc2c2n1CCN=C2c1ccc(Cl)cc1 | -65*
CC(=O)Nc1cccc(-c2csc(Nc3ccc(Cl)cn3)n2)c1 | -174*
CCN(CC)C(NC(=O)c1ccccc1)C(=O)c1ccccc1 (configuration not stated) | -69*
O=C(/C=C/c1ccccc1)NCCOc1ccccc1 | -64*
CCc1cc2c(Sc3nc4ccccc4s3)ncnc2s1 | 60
CCN(CC)Cc1ccc(NC(=O)c2sc3cc(Cl)ccc3c2Cl)cc1 | 104
